What all share (conditions): concentration: 1 μM,replicates: in singlicate; n = 1
Assay [1] relates to CLK2.
The test system of assay [2] is CLK3.
For assay [3], the system named is CLK4.
Assay [4] has as its system CSF1R-autoinhibited.
The subject of assay [5] is CSF1R.
Assay [6] deals with CSK.
Assay [7] has as its system CSNK1A1L.
In assay [8] the test system is CSNK1A1.
Assay [9] concerns CSNK1D.
Assay [10] has as its system CSNK1E.
Assay [11] deals with CSNK1G1.
In assay [12] the test system is CSNK1G2.
Assay [13] relates to CSNK1G3.
Assay [14] relates to CSNK2A1.
Assay [15] deals with CSNK2A2.
The subject of assay [16] is T1, CTK.
T1 construct: gene MATK

Assay [17] has as its system DAPK1.
For assay [18], the system named is DAPK2.
Assay [19] deals with DAPK3.
Assay [20] concerns T2, DCAMKL1.
T2 construct: gene DCLK1
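Note: KINOMEscan kinase panel screen.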

As to `COc1cc2nccc(Nc3ccc(Oc4ccccc4)cc3)c2cc1OC.Cl` [GI261656], the “%Inh” value came out at 0% in assay [1]; 0% in [2]; 0% in assay [3]; 26% in [4]; 14% in [5]; 91.9% in [6]. In addition, the “%Inh” value in assay [7] turned out to be 0%; in [8], 0%; in [9], 0%; in assay [10] it was 41%; in assay [11] it was 0%; in assay [12] it was 0%. Besides, the “%Inh” value in assay [13] stood at 25%; in assay [14] it was 0%; in [15] it was 24%; in assay [16] it was 0%; in assay [17], 0%; in assay [18], 0%. Besides, the results for the “%Inh” value in assay [19] and in assay [20] were 2% and 0%, respectively.

Consider `O=C(NOCC1CC1)c1cc(Br)c(F)c(F)c1Nc1ccc(I)cc1Cl`, for which the “%Inh” value in assay [1] worked out at 9%; in assay [2] it was 0%; in [3], 0%; in assay [4], 0%; in assay [5] it was 0%; in assay [6] it was 0%. The “%Inh” value in [7] amounted to 0%; in [8], 1%; in assay [9], 0%; in assay [10] it was 0%; in assay [11], 0%; in assay [12], 0%. Also, the “%Inh” value in [13] amounted to 9%; in [14] it was 14%; in assay [15], 6%; in assay [16], 0%; in assay [17], 29%; in [18], 0%. Further, the “%Inh” value is on record as 0% in assay [19] and 22% in assay [20].

Turning to `C[C@@H]1CNc2c(sc3ccc4nc(-c5ccc(O)cc5)ccc4c23)C(=O)N1`, the “%Inh” value in assay [1] is 98.2%; in assay [2], 50%; in assay [3], 95.7%; in assay [4], 7%; in assay [5], 4%; in assay [6], 0%. The “%Inh” value was found to be 84% in assay [7]; 95.4% in assay [8]; 63% in assay [9]; 55% in assay [10]; 29% in assay [11]; 38% in assay [12]. Besides, the “%Inh” value in assay [13] is on record as 32%; in assay [14], 48%; in [15] it was 43%; in assay [16], 43%; in assay [17], 35%; in assay [18] it was 34%. In addition, the “%Inh” value in assay [19] stood at 26%; in assay [20], 37%.

As to `C[C@@H](Oc1cc(-n2cnc3cc(-c4cnn(C)c4)ccc32)sc1C(N)=O)c1ccccc1Cl` [GSK580432], the “%Inh” value is on record as 23% in [1]; 23% in assay [2]; 34% in assay [3]; 0% in [4]; 80% in assay [5]; 3% in [6]. Also, the “%Inh” value in [7] worked out at 1%; in assay [8], 7%; in assay [9], 0%; in assay [10] it was 0%; in assay [11], 30%; in assay [12] it was 0%. Moreover, the “%Inh” value came out at 15% in assay [13]; 7% in assay [14]; 67% in assay [15]; 0% in assay [16]; 75% in [17]; 43% in assay [18]. The results for the “%Inh” value in assay [19] and in assay [20] were 34% and 10%, respectively.

For `Cc1ccn2nc(-c3ccc(F)cc3)c(-c3ccncc3)c2c1.Cl` [GW457859], the “%Inh” value turned out to be 0% in [1]; 1% in assay [2]; 55% in assay [3]; 25% in assay [4]; 9% in assay [5]; 0% in assay [6]. The “%Inh” value in assay [7] is given as 35%; in [8], 92.5%; in [9], 96.3%; in assay [10] it was 99.6%; in assay [11] it was 29%; in assay [12] it was 12%. Further, the “%Inh” value in [13] came out at 31%; in assay [14] it was 0%; in assay [15] it was 14%; in [16], 0%; in assay [17] it was 15%; in assay [18] it was 6%. For the same compound, the entries for the “%Inh” value in [19] and in assay [20] were 0% and 10%, respectively.

`Cc1ccc(CC(=O)N2CCc3cc(-c4cn(C)c5ncnc(N)c45)ccc32)cc1` [GSK2634758]: the “%Inh” value in assay [1] was found to be 0%; in [2], 0%; in assay [3], 0%; in [4], 21%; in assay [5], 79%; in assay [6], 100%. Further, the “%Inh” value is 14% in assay [7]; 0% in assay [8]; 16% in assay [9]; 66% in assay [10]; 30% in [11]; 26% in [12]. The “%Inh” value was found to be 26% in [13]; 0% in [14]; 0% in assay [15]; 0% in [16]; 0% in assay [17]; 5% in assay [18]. Moreover, the “%Inh” value in assay [19] and in assay [20] was 0% in each case.

Turning to `CS(=O)(=O)c1cccc(CNc2nc(Nc3ccc4c(c3)[C@@H]3C[C@@H]4CNC3=O)ncc2C(F)(F)F)c1`, the “%Inh” value in assay [1] was determined as 6%; in assay [2] it was 0%; in [3], 0%; in assay [4], 22%; in assay [5], 5%; in assay [6] it was 0%. The “%Inh” value in [7] turned out to be 0%; in [8], 0%; in assay [9] it was 0%; in assay [10] it was 0%; in [11], 0%; in assay [12], 23%. The “%Inh” value came to 81% in assay [13]; 34% in [14]; 64% in assay [15]; 0% in assay [16]; 27% in assay [17]; 0% in [18]. Moreover, the entries for the “%Inh” value in assay [19] and in assay [20] were 9% and 48%, respectively.

For the compound `CC(C)c1nc(-c2cccc(NS(=O)(=O)c3ccccc3)c2)c(-c2ccnc(Nc3ccc4c(c3)CN(C)CC4)n2)s1` [GSK1649598], the “%Inh” value was found to be 10% in assay [1]; 24% in assay [2]; 0% in [3]; 0% in [4]; 89% in assay [5]; 97.6% in [6]. The “%Inh” value in [7] came to 88%; in assay [8], 87%; in [9], 86%; in assay [10], 98.6%; in assay [11] it was 19%; in assay [12], 0%. The “%Inh” value is reported as 28% in [13]; 0% in assay [14]; 9% in [15]; 5% in assay [16]; 30% in [17]; 55% in assay [18]. Besides, the “%Inh” value in assay [19] was 21%; in assay [20], 0%.

Consider `Nc1nccc(-c2ccc3c(N)n[nH]c3c2)n1` [GSK1034945], for which the “%Inh” value in assay [1] is reported as 88%; in assay [2], 44%; in [3], 95.3%; in assay [4], 0%; in [5] it was 0%; in assay [6], 0%. Also, the “%Inh” value in assay [7] is on record as 5%; in [8] it was 0%; in [9], 17%; in [10], 29%; in [11], 0%; in [12], 0%. Also, the “%Inh” value in [13] is recorded as 19%; in assay [14], 41%; in assay [15], 64%; in [16], 0%; in assay [17] it was 45%; in assay [18] it was 0%. Besides, the “%Inh” value is reported as 19% in [19] and 12% in assay [20].

In the case of `CN(c1cccc(CNc2nc(Nc3ccc4c(c3)CC(=O)N4)ncc2C(F)(F)F)c1)S(C)(=O)=O`, the “%Inh” value is given as 26% in assay [1]; 16% in assay [2]; 47% in [3]; 31% in assay [4]; 15% in [5]; 0% in assay [6]. Moreover, the “%Inh” value in [7] is given as 0%; in assay [8], 0%; in assay [9], 7%; in assay [10], 18%; in [11], 0%; in assay [12], 5%. The “%Inh” value in assay [13] amounted to 16%; in assay [14], 35%; in assay [15] it was 44%; in assay [16] it was 0%; in assay [17], 35%; in [18], 0%. For the same compound, the “%Inh” value in [19] turned out to be 1%; in assay [20], 55%.
